Pf growth 96h: inhibits malaria parasite growth, 96 h | P. falciparum luciferase reporter growth, 96 h | Potency, µM (top dose mostly 28.7 µM), for inactives: at the highest dose activity change, negative = inhibition, usual class: inhibitors | hit rate 6.9% among 320,000 | AID 504834; further: potency means the concentration at half of the fitted maximal effect; on the % scale 0 is the no-effect control and ±100 the full control effect
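Two-generation exposure (96 h) targets delayed-death phenotype. Reporter parasites carrying integrated firefly luciferase, in red cells at 2% hematocrit and 0.05% parasitemia final, kept at 37 C, 5% CO2; luminescence loss indicates inhibition.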
HCV inhibitor: inhibitors of hepatitis C virus infection | hit rate 3.4% among 340,000 | Potency, µM (highest dose often 41.8 µM), without a hit: at the top dose activity change, negative = inhibition, hits mostly inhibitors | Huh7.5.1 HCVcc-Cre infection, luciferase reporter, 44 h | AID 651820; further: potency means the concentration at half of the fitted maximal effect; on the % scale 0 is the no-effect control and ±100 the full control effect
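Infectious HCV cell culture screen: compound-treated cells (1,000/well, pre-plated 4 h) are infected with HCVcc-Cre at roughly 0.5 moi and grown 44 h. Infection is quantified by luciferase signal after 15 min substrate incubation at room temperature.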
Pf growth 48h: inhibits P. falciparum growth in the first generation, 48 h | P. falciparum luciferase growth in erythrocytes, 48 h | Potency, µM (titrated, usually from 28.7 µM), for the others: at the highest dose activity change, negative = inhibition, hits mostly inhibitors | hit rate 5.9% among 310,000; further: potency means the concentration at half of the fitted maximal effect; on the % scale 0 is the no-effect control and ±100 the full control effect
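First compound was added to culture medium, then infected red cells at 0.1% parasitemia and 2% hematocrit (final). After incubation at 37 C under 5% CO2, luciferase detection reagent was dispensed and light output recorded.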
Sm TGR block: inhibitors of Schistosoma mansoni thioredoxin glutathione reductase; purified TGR, DTNB reduction, TNB absorbance 405 nm; Potency, µM (doses to about 114 µM), inactives show at the highest dose activity change, negative = inhibition, hits mostly inhibitors; hit rate 3% among 360,000; AID 485364; further: potency means the concentration at half of the fitted maximal effect; on the % scale 0 is the no-effect control and ±100 the full control effect; nearly all actives have a fitted effect of over 60% in size
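TGR 20 nM + NADPH 100 uM (dispensed conc.), cpd preinc 15 min RT; start with NADPH (500 uM addition) then DTNB (15 mM addition). Kinetic TNB absorbance, 405 nm filter. Four-parameter Hill fit across titration.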
SARS PLpro yeast: blocks SARS-CoV papain-like protease in a yeast assay. AID 485353. Potency, µM (doses to about 32.9 µM), inactives show at the top dose activity, positive = growth rescue, usual class: activators. S. cerevisiae expressing SARS-CoV PLpro, growth rescue. hit rate 0.19% among 330,000; calls by dose curve; further: potency means the concentration at half of the fitted maximal effect; 0% is about no effect; nearly all actives have a fitted effect of over 55% in size
HCMV inh: blocks human cytomegalovirus replication | HFF cells, HCMV-luciferase reporter, 72 h; hits give low values | activity change, negative = inhibition, % at 57.5 µM | hit rate 4.5% among 410,000 | AID 1259415; in the data active means activity change below about -60%; inconclusive means no clear call, values can overlap the other calls; inactive means above about -39%; further: on the % scale 0 is the no-effect control and ±100 the full control effect
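Inhibition of viral replication was scored as loss of reporter luminescence in HFFs infected with HCMV-luciferase (MOI 1 PFU/cell) for 72 h; compounds tested at 2 doses, normalized to buffer and Salinomycin controls.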
Active calls of the source: *; ? = inconclusive; . = no result given; + = active, no number; [ ] = another dose, or the depositor's remark. Most compounds without a hit are left out; they make up all but 15% or so of the library. Unless noted, the call rests on the fitted dose curve; in most records, active means well fitted curve in the direction sought with a large enough effect; inconclusive means small, poorly fitted or top-dose-only effect, or another doubt; inactive means no such curve, though single readings can be large; an effect the other way counts as inactive or inconclusive.

SMILES	Pf growth 96h	HCV inhibitor	Pf growth 48h	Sm TGR block	SARS PLpro yeast	HCMV inh
CCN(CC)C(=O)c1nc[nH]c1C(=O)N1CCC(C)CC1	.	9%	.	.	1%	1
CN(c1ccccc1C(=O)O)S(=O)(=O)c1ccc2c3c(cccc13)C(=O)N2	12µM*	-1%	8%	-25%	1%	42
CCN(CC)S(=O)(=O)c1ccc(S(=O)(=O)Nc2c(C)nn(C)c2C)cc1	-19%	?	0%	0%	2%	-73*
Cc1ccccc1C(=O)N1CCC(C(=O)N(CC(C)C)c2c(N)n(Cc3ccccc3)c(=O)[nH]c2=O)CC1	-15%	21%	?	-4%	-2%	-34
CCCCNC(=O)Nc1ccc2c(c1)N(C)C(=O)c1ccccc1S2	3.3µM*	-16%	?	0%	1%	1
COc1cc(OC)c(OC)cc1CNc1cc(C)ccc1OC	?	?	?	40µM*	-4%	?
O=C(Nc1cc(Sc2ccccn2)cc([N+](=O)[O-])c1)c1cccc(Cl)c1	20%	8.9µM*	9.3µM*	-3%	-8%	?
COc1c(N2CCN(C(=S)NC3CC4CCC3C4)C(C)C2)c(F)cc2c(=O)c(C(=O)O)cn(C3CC3)c12 (centres undefined)	?	?	?	0%	-1%	-35
COc1ccc(OCCSc2nc3ccccc3n2CCC(=O)O)cc1	11%	9%	-7%	-34%	8%	6
O=C1CC(c2ccccc2)C(C(=O)Nc2ccccc2F)N1 (centres undefined)	23%	-5%[8.37 µM]	11%	-5%	-20%	-13
Cc1ccc(/C=N/NC(=O)c2cc(-c3ccncc3)nc3ccccc23)o1	-12%	-12%	5%	?	-6%	-64*
O=C(CSc1ccc2c(c1)OCCO2)NC(=O)Cc1ccccc1	-13%	5%	-1%	-20%	-22%	51
CCCCN(CC)S(=O)(=O)c1ccccc1	12%	4%	.	1%	8%	9
CN1C(=O)/C(=C\c2ccncc2)SC1=Nc1ccccc1	?	-28%	?	2%	-60%	-67*
CCc1ccc2[nH]c(=O)c(CN(CCCN3CCOCC3)C(=O)Nc3ccc(Cl)cc3)cc2c1	54%	-9%	-10%	1%	9%	11
COc1ccc(C(CNC(=O)c2cccc(S(=O)(=O)Nc3ccc(F)cc3)c2)N(C)C)cc1 (centres undefined)	9.3µM*	?	12µM*	-11%	1%	-17
Cc1ccc(NC(=S)N/N=C/c2ccc(Cl)c([N+](=O)[O-])c2)cc1	.	?	19%	-1%	10%	-32
CC(C)C[C@H]1CN=C(Nc2ccccc2)N1CCC1CCCCC1	9.3µM*	-21%	-49%	52%	-2%	-27
C=C(C)CN(CC)C(=O)CC1C(=O)NCCN1CC(C)(C)C (centres undefined)	15%	15%	-10%	40µM*	2%	-24
COc1ccc(CC(=O)Nc2ccc(C)cc2O)cc1S(=O)(=O)N1CCOCC1	?	11%	?	6%	-1%	-20
COc1ccc2c(c1)OC(c1ccccc1)(C(F)(F)F)NC2=O (centres undefined)	?	19%	2.9µM*	2%	-5%	-14
CCOC(=O)N=Nc1c2ccccc2c2nc3no[nH]c3nc12	19%	0.56µM*	1µM*	58%	-33%	-100*
Cc1cccc(NC(=O)c2cc(S(=O)(=O)N3CCCCCC3)cn2C)c1C	.	.	.	4%	.	1
CCCn1c(SCCC(=O)O)nc2ccccc21	414%	28%	39%	23%	1%	-18
O=[N+]([O-])c1cc2c(cc1/C=N/n1c(-c3ccccc3)n[nH]c1=S)OCO2	6%	-2%	0%	9%	6%	-100*
SMILES	Pf growth 96h	HCV inhibitor	Pf growth 48h	Sm TGR block	SARS PLpro yeast	HCMV inh
COc1ccc(C2(CNC(=O)c3cccc([N+](=O)[O-])c3)CCCCC2)cc1OC	5.9µM*	-9%	?	-10%	4%	-16
O=[N+]([O-])c1cc([N+](=O)[O-])c(Oc2ccc(Cl)c3cccnc23)cc1NN1CCCCC1	1.5µM*	7%	?	-18%	-4%	-20
COc1ccc(CCNC(=O)CN(Cc2ccc(Cl)cc2)S(C)(=O)=O)cc1OC	15µM*	-5%	0%	-9%	-8%	6
CCCOc1ccc(CCC(=O)N/N=C/c2ccc([N+](=O)[O-])o2)cc1	12µM*	?	?	-16%	-3%	29
Cc1cccc(N=C2NC(=O)/C(=C/c3cccnc3)S2)c1	?	-11%	?	0%	2%	?
O=C(CCc1ccccc1)N/N=C/c1cc(Br)ccc1O	6.6µM*	11µM*	4.1µM*	5%	-4%	-76*
O=[N+]([O-])c1nn(-c2ccc3c(c2)OCCO3)n(O)c1=NCCCO	42%	11µM*	24%	-2%	3%	16
Cn1cccc1Cc1nnc(SCC(=O)Nc2ccc3c(c2)OCO3)n1CCc1ccccc1	?	-14%	?	-15%	-8%	-3
CCC(CO)Oc1cc(NCc2ccc(C(=O)O)cc2)c2ncn(C(C)C)c2c1 (centres undefined)	.	36%	.	.	-7%	1
COc1ccc(S(=O)(=O)N2CCCOC2CNC(=O)C(=O)NC2CCCC2)cc1 (centres undefined)	-26%	-4%	-2%	1%	-3%	5
Cc1sc2nc(CSc3ccccc3)nc(N3CCN(C)CC3)c2c1C	-76%	?	-17%	-8%	5%	?
COc1ccc(C(C)=O)cc1Cn1c(=O)cc(C)[nH]c1=O	-2%	3%	0%	40µM*	6%	41
CC1=NN(c2ccccc2)C(=O)C1c1ccccc1 (centres undefined)	?	-2%	-19%	0%	14µM*	-31
CN(C/C=C/C#CC(C)(C)C)Cc1cccc2ccccc12	-10%	3%	-9%	.	.	-80*
CC(C)[C@H](NC(=O)N1CC(=O)Nc2ccccc21)C(=O)N[C@H](Cc1ccccc1)C(=O)O	-11%	26%	?	7%	-1%	27
CC1(C)CC(=O)C2=C(C1)Oc1ncn(Cc3ccco3)c(=N)c1C2c1ccccc1 (centres undefined)	6.6µM*	?	?	0%	-15%	-36
Cc1ccc(-n2ncc(C(=O)NCCCN3CCCCC3)c2C2CCN(C(=O)OC(C)(C)C)CC2)cc1	.	.	.	-9%	.	+
COCCCNC(=O)N1c2ccccc2Sc2ccccc21	10%	14%	0%	31%	2%	49
Cc1cccc(N(C)S(=O)(=O)c2c[nH]c3ccc([N+](=O)[O-])cc23)c1	?	-29%	22%	-5%	.	?
CN(CCCC(=O)Nc1ccncc1)S(=O)(=O)c1ccc(Cl)cc1	245%	10µM*	?	-4%	3%	-38
Cc1cc(-c2nn(-c3ccccc3F)cc2CNCCc2cnc[nH]2)c(C)s1	?	8%	?	-11%	1%	11
CCc1ccc(OCC(O)CN2CCN(c3ccccc3)CC2)cc1 (centres undefined)	.	-4%	.	-25%[11.4 µM]	-5%	-21

High-throughput results from PubChem BioAssay.
